# Assay outcomes from PubChem.
# WRN helicase inh-1: blocks human WRN helicase | AID 651768 | WRN helicase unwinding, fluorescent forked duplex, kinetic | actives 0.46% (n = 360,000) | Potency, µM (titrated, usually from 114 µM), usual class: inhibitors | Q14191; also: nearly all actives have a fitted effect of over 55% in size
#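 Kinetic red-fluorescence monitoring (525/598 nm) tracks WRN helicase activity after 100 nM fluorophore-quencher forked duplex and 2 mM ATP are added to 20 nM enzyme pretreated 15 min at room temperature with compound.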
# Pol iota inh: DNA polymerase iota (human) inhibition; Q9UNA4; actives 1% (n = 390,000); Potency, µM (doses to about 115 µM), actives largely listed as inhibitors; AID 588590; Pol iota fluorescent replication assay, 10 min
#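 Fluorescent replication assay read twice, at 0 min and 10 min after adding 50 nM (final) substrate. Enzyme (10 nM) and compounds were first incubated 15 min at room temperature; enzyme-free buffer wells were negative controls.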
# POLK inh: DNA polymerase kappa (human) inhibition; Q9UBT6; purified Pol kappa, fluorescent DNA synthesis assay, 10 min; Potency, µM (highest dose often 107 µM), most hits filed as inhibitors; actives 0.53% (n = 400,000); AID 588579
#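 Pol kappa 10 nM + cpd, 15 min RT; start w/ substrate 50 nM final; fluorescence kinetic read, 0 and 10 min. Neg ctrl: buffer, no enzyme.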
# POLH inh: inhibitors of human DNA polymerase eta. Q9Y253. recombinant Pol eta, fluorescent DNA replication assay. Potency, µM (series often up to 114 µM), most hits filed as inhibitors. actives 1.2% (n = 390,000)
# Target sequence (Q9Y253 whole entry, looked up): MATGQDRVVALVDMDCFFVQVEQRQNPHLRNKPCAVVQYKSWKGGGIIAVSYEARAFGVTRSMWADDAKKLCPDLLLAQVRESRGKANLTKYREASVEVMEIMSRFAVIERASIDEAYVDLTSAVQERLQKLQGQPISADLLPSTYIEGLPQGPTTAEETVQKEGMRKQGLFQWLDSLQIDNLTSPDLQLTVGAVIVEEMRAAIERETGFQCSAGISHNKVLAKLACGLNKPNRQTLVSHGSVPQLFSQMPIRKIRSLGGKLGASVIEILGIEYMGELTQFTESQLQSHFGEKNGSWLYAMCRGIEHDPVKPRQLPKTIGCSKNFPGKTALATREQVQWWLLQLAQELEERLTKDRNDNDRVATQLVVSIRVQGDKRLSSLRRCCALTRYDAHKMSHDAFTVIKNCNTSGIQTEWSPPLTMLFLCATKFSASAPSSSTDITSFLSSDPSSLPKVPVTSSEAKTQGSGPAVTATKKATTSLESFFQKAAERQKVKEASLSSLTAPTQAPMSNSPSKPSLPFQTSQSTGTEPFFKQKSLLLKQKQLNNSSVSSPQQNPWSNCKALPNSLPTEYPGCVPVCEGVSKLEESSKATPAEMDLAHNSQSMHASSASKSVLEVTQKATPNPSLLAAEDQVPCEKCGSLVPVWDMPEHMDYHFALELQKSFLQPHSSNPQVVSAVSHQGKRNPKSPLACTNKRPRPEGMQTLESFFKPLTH
#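 Fluorescent replication assay: 50 nM final substrate added after a 15 min room-temperature compound preincubation with 10 nM enzyme. Signal taken at 0 min and again at 10 min.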
# Pol beta inh: inhibitors of human DNA polymerase beta; P06746; Pol beta primer extension/strand displacement, fluorescence kinetic; Potency, µM (doses to about 114 µM), most hits filed as inhibitors; actives 1.3% (n = 340,000); AID 485314
#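 Kinetic readout of DNA synthesis with strand displacement by Pol beta. Compound and 10 nM enzyme sit 15 min at room temperature; 50 nM substrate starts the reaction, read immediately and at 10 min.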
# PI5P4K alpha inh: inhibitors of human PI5P4K alpha. P48426. PI5P4Kalpha enzyme, ADP-Glo luminescence, 60 min; stronger effect = lower value. max response, %. actives 1.2% (n = 330,000). AID 652105; active = max response of -50% or lower; inconclusive = between -30% and -50%; inactive = -30% or higher; also: value at the top dose of about 77 µM
#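 ADP-Glo luminescence end-point read after a 60 min room-temperature kinase reaction of PI5P4Kalpha plus substrate, initiated with ATP at 5 microM final. Buffer: 0.038 M HEPES pH 7.4, EGTA, 0.1% CHAPS, 5% DMSO.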
# WRN helicase inh-2: WRN helicase inhibition, cherry-pick retest. shares compounds with WRN helicase inh-1. WRN helicase DNA unwinding, fluorescence kinetic. Potency, µM (top dose mostly 57.1 µM), most hits filed as inhibitors. actives 63% (n = 610); also: nearly all actives have a fitted effect of over 65% in size
# TO displacement: DNA binding via thiazole orange displacement. shares compounds with WRN helicase inh-1. thiazole orange DNA binding displacement, fluorescence. Potency, µM (doses to about 57.1 µM), actives largely listed as inhibitors. actives 10% (n = 610). AID 720499;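 also: drop in dye fluorescence marks compound binding to DNA; nearly all actives have a fitted effect of over 60% in size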
# BLM counter: BLM helicase inhibition, WRN selectivity check. shares compounds with WRN helicase inh-1. Recombinant BLM helicase DNA unwinding, red fluorescence. Potency, µM (series often up to 57.1 µM), usual class: inhibitors. actives 60% (n = 610); also: nearly all actives have a fitted effect of over 60% in size
# ADP-Glo interf: counter-screen for PI5P4K inhibitors: ADP-Glo detection interference, no enzyme; shares compounds with PI5P4K alpha inh; ADP-Glo detection counter-screen, luciferase luminescence, no enzyme; Potency, µM (titrated, usually from 76.9 µM), most hits filed as inhibitors; 1,100 tested, under 10 active; AID 743285
# Hits are given with their value; 0 = inactive; ? = inconclusive; - = not tested or not shown; [ ] = dose if it differs, or a comment. An excerpt weighted towards active compounds, which were near 2.8% of everything screened. Unless noted, calls follow the shape of the dose curve; as a rule, active = well fitted curve in the direction sought with a large enough effect; inconclusive = small, poorly fitted or top-dose-only effect, or another doubt; inactive = no such curve, though single readings can be large; an effect the other way counts as inactive or inconclusive.
SMILES,WRN helicase inh-1,Pol iota inh,POLK inh,POLH inh,Pol beta inh,PI5P4K alpha inh,ADP-Glo interf,others
Cc1ccc(S(=O)(=O)N2CCOCC2)cc1NC(=O)CSc1nc2ccccc2c(=O)n1Cc1ccccc1,0,0,0,0,0,0,-,
Cc1ccc(-c2cc3c(n2-c2ccc(C(=O)O)cc2)CCCC3=O)cc1,0,0,0,?,0,-78.1,0,
CCCC(=O)Nc1nc(-c2ccc(Cl)s2)cs1,0,0,0,0,0,0,-,
O=C(COc1cccc(F)c1)NNC(=O)Cc1ccc(Br)cc1,0,?,0,0,-,0,-,
Cc1ccc(CSCC(=O)N2CCOCC2)cc1,?,0,0,0,0,-51.5,0,
COc1ccccc1-c1nc2ccccc2n(CC(C)C)c1=O,0,-,-,-,-,-72,0,
N#CCC(=O)Nc1ccc(C(=O)OCC(=O)NNC(=O)c2ccc(Cl)cc2)cc1,?,?,0,?,-,?,-,WRN helicase inh-2=?;TO displacement=30µM;BLM counter=?
Cc1ccc(Nc2nc(C)c3c(n2)CC(C)CC3=O)c(C)c1 (stereo not drawn),0,0,0,0,0,0,0,
COc1ccc(/C=C2\C(=O)ON=C2c2ccccc2)cc1,31.6µM,?,0,0,0,-52.8,-,WRN helicase inh-2=0;TO displacement=0;BLM counter=0
O=C(CSc1nc2ccc(Cl)cc2[nH]1)N1CCN(C(=O)c2ccco2)CC1,?,0,?,?,?,-65,0,
CCn1cc(C(=O)NCCCN2CCC(C)CC2)c(=O)c2cc(S(=O)(=O)N3CCOCC3)ccc21,0,?,0,0,0,0,-,
N#C/C(=C\c1ccc(O)c([N+](=O)[O-])c1)c1nc2ccccc2s1,31.6µM,?,0,20µM,50.1µM,0,-,WRN helicase inh-2=24.1µM;TO displacement=21.5µM;BLM counter=24.1µM
Cc1ccc(S(=O)(=O)N(C)c2ccc(OCC(=O)NCC3(N(C)C)CCCCC3)cc2)cc1,0,0,0,0,-,0,-,
O=C(CSc1nncn1-c1ccccc1)Nc1ccc(N2CCOCC2)cc1,?,?,0,0,0,-56,0,
CCc1nnc(NS(=O)(=O)c2ccc(N/C=C\C(=O)c3cccc(OC)c3)cc2)s1,0,0,0,0,0,0,-,
CSc1ccc(/C=N/NC(=O)CN2CCN(Cc3ccc(C)cc3)CC2)cc1,0,0,0,0,0,0,-,
COc1ccc(CCNC(=O)C2CC(c3cccc(F)c3)=NO2)cc1 (stereo not drawn),0,0,0,0,0,?,0,
CCc1ccc2c(c1)NC(c1ccc(C)cc1)=NC(c1cccs1)=N2,-,0,0,?,0,-,-,
Cc1ccc(C(=O)NNC(=O)c2ccc(S(=O)(=O)N3CCCCC3)cc2)cc1,35.5µM,?,0,0,-,0,-,WRN helicase inh-2=0;TO displacement=0;BLM counter=?
CC(=O)N1C(=O)c2cccc3cccc(c23)C(=O)N1C(C)=O,0,0,0,0,0,0,-,
CCC(=O)OCCNc1cc(Sc2nc3ccccc3s2)c2nonc2c1[N+](=O)[O-],0,?,0,0,0,-,-,
C=CCNC(=O)c1cnn2c1NC(=C)C=C2C,-,0,0,-,-,-,-,
CCCCC#Cc1nc(NC)c2ncn([C@@H]3O[C@H](CO)[C@@H](O)[C@H]3O)c2n1,-,-,0,-,-,-,-,
Cc1ccc(C)c(CN2C(=O)N(c3cc(Cl)ccc3C)S(=O)(=O)c3ccccc32)c1,-,0,0,0,0,-,-,
O=c1c2ccccc2nc2sc(Nc3cccc(N4CCNCC4)c3)nn12,-,-,-,-,-,-,-,WRN helicase inh-2=22µM;TO displacement=0;BLM counter=?
SMILES,WRN helicase inh-1,Pol iota inh,POLK inh,POLH inh,Pol beta inh,PI5P4K alpha inh,ADP-Glo interf,others
CN1CCCc2cc(/C=C/c3ccnc4ccccc34)ccc21,-,0,0,-,-,-,-,
Cc1ccc(-c2cc(C(=O)O)c3cc(Br)ccc3n2)o1,35.5µM,?,?,20µM,22.4µM,-68.8,0,WRN helicase inh-2=15.2µM;TO displacement=0;BLM counter=?
N#CC1(C(N)=O)OC12CCS(=O)(=O)c1ccccc12 (stereo not drawn),0,0,0,0,-,0,-,
O=S1(=O)CC(N2CCSCC2)CN1Cc1cn(Cc2ccc(F)cc2)nn1 (stereo not drawn),0,-,-,-,-,0,0,
CCCc1cnc2c(c1SCC(=O)Nc1ccc(C)c(Cl)c1)c(=O)n(C)c(=O)n2C,-,0,0,0,0,-,-,
COc1ccc(C(=O)NCc2nnc(SC)n2C2CCCCC2)cc1,0,?,0,0,0,-54.1,0,
COc1cc(CNc2ccc(N3CCCC3)cc2)cc(Cl)c1OC,0,0,0,0,0,-66,0,
Cc1cc(O)cc2c1C(=O)/C(=C/c1ccco1)O2,0,?,?,0,?,0,-,
CC(C)CCn1c(=O)c2cccnc2n(CC(=O)Nc2ccccc2F)c1=O,-,0,0,0,0,-,-,
CCc1ccc2oc(C(=O)Nc3cc(Cl)ccc3OC)cc(=O)c2c1,-,0,0,0,0,-,-,
Cc1ccc(CNC(=O)CN(C(=O)C2(C)CC(=O)N=C3C=CC=CN32)c2ccc(F)cc2)cc1 (stereo not drawn),0,0,0,0,0,0,-,
O=C(COC(=O)CSc1ccc([N+](=O)[O-])cc1)NCCc1ccccc1,0,0,0,0,-,0,-,
O=c1cc(CSc2nnc(-c3cccs3)n2Cc2ccccc2)nc2sc3ccccc3n12,0,13µM,79µM,?,10µM,-51,0,
CCc1nnc(NC(=O)c2cc(-c3ccc(C)o3)nc3ccccc23)s1,?,0,0,0,-,-54.7,0,WRN helicase inh-2=?;TO displacement=0;BLM counter=0
CCOC(=O)c1ccc(NC(=O)Cn2cc(C(=O)c3ccc(Cl)cc3)c(=O)c3ccc(C)nc32)cc1,-,0,0,0,0,-,-,
COc1ccc(-n2c(C)c3c(OC)cccc(=O)c3c2C)cc1,0,0,0,?,0,0,-,
COc1cc(NC(=O)Cn2nc(C(F)(F)F)c3c2CCCC3)c(OC)cc1Cl,-,0,0,0,0,-,-,
CCc1cc(=O)oc2cc(C)c(CN3CCCCC3)c(O)c12,25µM,7.9µM,18µM,14µM,8.9µM,-64,0,WRN helicase inh-2=?;TO displacement=0;BLM counter=?
COc1ccc(OC)c2nc3c(C(=O)NCCN(C)C)cccc3nc12,12.6µM,?,?,?,-,0,-,WRN helicase inh-2=13.6µM;TO displacement=10.8µM;BLM counter=21.5µM
CC1=C(SCc2ccccc2)C(=O)c2ccccc2C1=O,?,3.16µM,0,31.6µM,-,?,-,WRN helicase inh-2=?;TO displacement=?;BLM counter=24.1µM
